Data as given in PubChem BioAssay AID463173 (ICCB-Longwood Screening Facility, Harvard Medical School, 2010).
Screen size: about 52,000 compounds; about 1,700 (3.3%) were called active. What follows is part of a selection rich in actives, with near analogues and random picks from the rest. Values without a mark were called inactive. No stated cut-off is given here; in the data, active means survival mostly below about 52% (no sharp cut-off); inactive means mostly above about 56%.

These compounds were tested on Wild type (assay: S. aureus survival, RN4220 and DeltatarO strains – OD600, teichoic acid synthesis inhibitors, primary screen (AID 463173)). Details: S. aureus RN4220 wild type/DeltatarO growth, OD600, 18 h, active compounds read low, screened at 18.75 µg/mL (by protocol).

| SMILES | survival |
| --- | --- |
| Cc1nc2sc(C(=O)Nc3ccc(F)cc3)c(N)c2c(-c2ccc(Br)cc2)c1C(=O)Nc1ccc(Cl)cc1 | 88% |
| CCN(CC)CCNc1ncnc2c1cnn2-c1cc(Cl)ccc1C | 98% |
| Cc1ccc(C(=O)N2CCC(C(N)=O)CC2)cc1NC(=O)c1nsc2ccccc12 | 72% |
| O=C(NCc1ccco1)c1ccc2c(c1)N(Cc1ccc(Cl)cc1)C(=O)c1ccccc1S2=O (centres undefined) | 165% |
| COC(=O)c1sc2cccc(F)c2c1S(=O)(=O)N1CCN(c2cccc(C)c2)C(C)C1 (centres undefined) | 87% |
| CC(C)(C)OC(=O)N1CCC(c2c(C(=O)N3CCN(c4ncccn4)CC3)cnn2-c2cccc(F)c2)CC1 | 134% |
| CCOc1ccc(NC(=O)Cn2c(=O)cc(C)c3c(C)nn(-c4ccc(CC)cc4)c32)cc1 | 127% |
| O=C(CN1C(=O)CSC1=O)N1CCCCC1 | 97% |
| CCOC(=O)c1ccc(NC(=O)CSc2nnc(CNC(=O)c3ccc(OC)cc3)n2CC)cc1 | 134% |
| O=C(c1ccccc1)N1CCC(c2nc3c(nnn3Cc3ccccc3)c(=O)[nH]2)CC1 | 0% (active) |
| CCNc1c(NC(=O)c2ccccc2OCC)c(=O)oc2ccccc12 | 90% |
| CC(C)CN(CCCNC(=O)c1cc(=O)[nH]c2ccc(S(=O)(=O)N3CCCCCC3)cc12)CC(C)C | 68% |
| CC1CCN(S(=O)(=O)c2ccc3c(c2)N(CC(=O)NCCN(C)C)C(=O)CO3)CC1 | 76% |
| CCc1ccc(-n2c(Cc3ccccc3)nnc2SCc2nc(-c3cccs3)no2)cc1 | 99% |
| COCCCNc1nc2c(c(=O)n(Cc3ccc(F)cc3)c(=O)n2C)n1C | 130% |
| CCOC(=O)C(Cc1c[nH]c2ccccc12)NC(=O)COc1ccc(CC)cc1 (centres undefined) | 32% |
| CC1(C)N=C2C(=[N+]1[O-])CCC/C2=N/O | 110% |
| CCOC(=O)c1cnc2cc(C(F)(F)F)ccc2c1Nc1ccc(F)cc1F | -12% (active) |
| COc1ccc(CNc2oc(-c3ccc(COc4ccc(OC)cc4)o3)nc2C#N)cc1 | 129% |
| CCOc1cc(CNCCSc2nnnn2C)cc(Cl)c1OCc1ccc(Cl)cc1 | -2% (active) |
| O=C(Cn1nc(Cc2cccnc2)c2ccccc2c1=O)N1CCN(c2ccc(F)cc2)CC1 | 89% |
| COc1ccc(CCNc2nc3ccccc3c3nc(-c4cccc(C)c4)nn23)cc1OC | 24% |
| COc1ccc(-c2cc(C(F)(F)F)nc(SCC(=O)N(C)Cc3ccccc3)n2)cc1OC | 45% |
| Cc1cc(C(=O)Nc2ccc(C(C)C)cc2)c2c(C)nn(-c3ccccc3)c2n1 | 80% |
| COc1ccc(CNC(=O)C2CCN(C(=O)N3CCOc4ccc(C)cc43)CC2)cc1 | 80% |

| SMILES | survival |
| --- | --- |
| O=C(CSc1nc2c([nH]c3ccccc32)c(=O)n1-c1ccccc1)N1CCCCC1 | 69% |
| COc1ccc(/C=C/C(=O)Nc2ccc3nc4c(c(Nc5ccccc5OC)c3c2)CCCC4)cc1 | 93% |
| O=[N+]([O-])c1cc(-c2nc(-c3ccccc3)no2)ccc1NCC1CCCO1 (centres undefined) | 86% |
| CCN1CCN(c2ncc3c(n2)CCN(Cc2cc(Br)cs2)C3)CC1 | 1% (active) |
| Cc1ccc(N(C)C(=O)Cn2cc(S(=O)(=O)N3CCCC3)c(S(=O)(=O)N3CCCC3)c2)cc1 | 73% |
| O=c1c2ccccc2n(Cc2ccccc2F)c(=O)n1-c1cccc(F)c1 | 75% |
| C#CCSc1nc(-c2ccccc2)cc(-c2ccccc2)c1C#N | 70% |
| O=C(CSc1nc2ccccc2c(=O)n1Cc1ccco1)Nc1ccccc1 | 106% |
| CCOC(=O)c1cnc2ccc(C(=O)OC)cc2c1Nc1ccc(OCc2ccccc2Cl)cc1 | 129% |
| O=S(=O)(NCc1ccc(F)cc1)c1ccc2[nH]c3c(c2c1)CCCCC3 | 55% |
| Cc1ccc2nc(N3CCN(c4cccc(Cl)c4)CC3)c(-n3nc(C)cc3C)nc2c1 | 3% (active) |
| O=C(CSc1nc(-c2ccccc2)no1)N1CCN(c2ccc(F)cc2)CC1 | 91% |
| Cc1cccc(-c2nc(SCC(=O)Nc3cccc(C(F)(F)F)c3)n3[nH]c(=O)cc3n2)c1 | -3% (active) |
| CSc1ncc(C(=O)NCc2cccc(C)c2)c(-c2ccccc2)n1 | 65% |
| CSc1ccc(CNC(=O)c2ccc3c(c2)N(C)C(=O)C2CCCCN32)cc1 (centres undefined) | 83% |
| COc1ccc(-c2nc3sc(CCNC(=O)C(=O)Nc4ccc(C)c(C)c4)c(C)n3n2)cc1 | 117% |
| Cc1cccc(-c2nc(CCNC(=O)c3ccco3)cs2)c1 | -6% (active) |
| N#CCOc1nc(OCC#N)nc(OCC#N)n1 | -1% (active) |
| COc1ccc(N(C)C(=O)c2cc3c(s2)-c2c(C)cccc2OC3)c(OC)c1 | 12% (active) |
| COc1ccc(-c2nc3scc(CCNS(=O)(=O)c4c(C)noc4C)n3n2)cc1OC | 123% |
| CCOC(=O)c1nc(Nc2cccc(C)c2)c2ccccc2n1 | 83% |
| CCN(CC)C(=O)C1=C(C)Nc2nc3ccccc3n2C1c1ccc(Br)cc1 (centres undefined) | 80% |
| CCc1ccc(CNC(=O)CCSCc2ccccc2F)cc1 | 70% |
| Cc1cccc(N(CC(=O)NC(C)c2ccccc2)S(=O)(=O)c2ccccc2)c1C (centres undefined) | 79% |
| Cc1nn(C)c2c1c(C(F)(F)F)cc(=O)n2CC(=O)N1CCCCC1 | 67% |

| SMILES | survival |
| --- | --- |
| Cc1ccc(NS(=O)(=O)c2c(C(=O)N3CCC(C)CC3)c(C)n(C)c2C)cc1Cl | 131% |
| CC(=O)Nc1cccc(NC(=O)C(=O)NCCc2csc3nc(-c4ccccc4F)nn23)c1 | 57% |
| CCN1CCN(c2cc3c(cc2F)c(=O)c(S(=O)(=O)c2cc(C)cc(C)c2)cn3CC)CC1 | -3% (active) |
| COCCCNC(=O)CSc1nc2c(sc3ccccc32)c(=O)n1CCc1ccccc1 | 64% |
| Cc1ccc(-n2nnc(-c3nc(-c4cccs4)no3)c2N)cc1C | 100% |
| Cc1ccc(-n2c(SCc3ccccc3F)nc3[nH]ncc3c2=O)cc1Cl | 77% |
| Cc1cccc(NC(=O)c2c(NC(=O)c3ccco3)sc3c2CCC(C)C3)c1 (centres undefined) | 73% |
| CS(=O)(=O)c1ccc(-c2nn[nH]n2)cc1 | 103% |
| CCc1ccc(NC(=O)N(Cc2c[nH]c3ccccc23)C2CCCCCC2)cc1 | 127% |
| CC(=O)Nc1ccc(NC(=O)CSc2nc3ccccc3nc2N2CCCCC2)cc1 | 90% |
| COc1ccc(N2CCN(C(=O)c3ccc(CS(=O)(=O)c4ccc(Br)cc4)o3)CC2)cc1 | 132% |
| COc1ccc(-c2onc(C)c2C)cc1S(=O)(=O)NCCc1ccccc1 | 57% |
| O=c1sc2ccccc2n1CCCOc1ccccc1 | 116% |
| CCOc1ccc(-c2nc(Cn3c(=O)cc(C)c4c(C)nn(-c5ccccc5)c43)c(C)o2)cc1 | 14% (active) |
| CCC(=O)Nc1ccc(-c2nc3ccc(NC(=O)CC)cc3[nH]2)cc1 | 113% |
| O=C(Cn1c(=O)oc2cc(S(=O)(=O)N3CCCC3)ccc21)NCc1ccc(Cl)cc1 | 138% |
| CCCC(=O)Nc1nnc(SCc2cc(=O)c3cc(C)ccc3[nH]2)s1 | 70% |
| Cc1cccc(Nc2nc(-c3ccccc3)c3cc(C)ccc3n2)c1 | 11% (active) |
| CCCCN(C)CCNC(=O)c1cc(-c2ccc(Cl)s2)nc2ccccc12 | 82% |
| O=C1NCN(c2ccccc2)C12CCN(c1nnnn1-c1ccccc1)CC2 | 102% |
| CCOc1ccc(NC(=O)CSc2ncc3c(n2)-c2ccccc2N(C)S3(=O)=O)cc1 | 78% |
| CCOc1ccccc1-c1nc(=S)[nH][nH]1 | 110% |
| O=C(Nc1cccc2cccnc12)c1ccc(-c2cccc(Cl)c2)o1 | 0% (active) |
| CCc1ccc(S(=O)(=O)NCc2nc3cccnc3n2Cc2ccccc2Cl)cc1 | 83% |
| COc1ccc(/C=C(/C#N)c2nc(-c3ccc(-c4ccccc4)cc3)cs2)cc1 | 66% |

| SMILES | survival |
| --- | --- |
| COc1cccc(OCc2nc3ccccc3n2CCOc2ccc(C)cc2)c1 | 62% |
| COc1cccc(NC(=O)CCc2nc3c(C)nn(-c4ccc(C)cc4)c3n(C)c2=O)c1 | 72% |
| Cc1nn(CCC(=O)N2CCN(c3ccccc3)CC2)c(C)c1S(=O)(=O)N1CCCC1 | -6% (active) |
| O=C(Cn1c(=O)n(CC2CCCO2)c(=O)c2ccccc21)Nc1cccc(Cl)c1 (centres undefined) | 82% |
| CCOC(=O)C1CCN(c2nc3ccccc3nc2Cl)CC1 | -26% (active) |
| CCOC(=O)CNC(=O)CC(c1cc(OC)c(OC)c(OC)c1)N1Cc2ccccc2C1=O (centres undefined) | 60% |
| O=C(NCc1ccccc1)NC1COc2ccccc2C1 (centres undefined) | 82% |
| CNC(=O)N(O)C1N(c2ccccc2)C(=S)SC1(C)C (centres undefined) | 109% |
| C#CC(C)(CC)NC(=O)Cn1nnc(-c2ccc(OCc3ccccc3Cl)cc2)n1 (centres undefined) | 74% |
| O=C(c1ccccc1)n1nc(-c2ccc(Cl)cc2)nc1NCc1ccco1 | 25% (active) |
| COc1cccc(CNC(=O)c2cc(S(=O)(=O)N3CCCCC3)cn2C)c1 | -2% (active) |
| COc1ccc(-c2nc3ccccc3o2)cc1NC(=O)c1cc(Br)ccc1OC | 66% |
| O=C(NCCCN1CCN(c2ccc(F)cc2)CC1)c1cnn(-c2ccc(F)cc2)c1-n1cccc1 | 82% |
| CC(C)(C)c1ccc(S(=O)(=O)NCc2nc3cccnc3n2Cc2ccccc2Cl)cc1 | 14% (active) |
| COC(=O)c1ccc(Cn2c(SCC(=O)Nc3ccc(F)cc3)nc3ccccc32)cc1 | 55% |
| Cc1ccc(Cl)cc1Nc1nc2ccccc2c2nncn12 | 92% |
| CC(C)OCCCNC(=O)Cn1ccc2cc(S(=O)(=O)N3CCCCCC3)ccc21 | 124% |
| COc1ccc(C(=O)/C=C/c2cn(CC(O)CN3CCCCCC3)c3ccccc23)cc1OC (centres undefined) | 96% |
| COc1ccc(CCNC(=O)CCCn2c(SCC(N)=O)nc3cc4c(cc3c2=O)OCO4)cc1OC | 81% |
| COc1ccc(C)cc1NC(c1nnc(-c2ccccc2)o1)c1ccc(F)cc1Cl (centres undefined) | 3% (active) |
| COc1ccc(-n2c(=O)c3c(c4cc(OC)ccc4n3C)n(CC(=O)NCC3CCCO3)c2=O)cc1 (centres undefined) | 83% |
| O=C(NCC(c1cccs1)S(=O)(=O)c1cccs1)c1c(F)cccc1F (centres undefined) | 71% |
| Cc1cc(C)cc(Nc2nc3ccccc3nc2-n2nc(C)cc2C)c1 | 8% (active) |
| Cc1n[nH]c(C)c1N1C(=O)c2cccc3c(N4CCCCC4)ccc(c23)C1=O | 116% |
